Assay results published in the supplement of paper PMC12645437, “Orthogonal IMiD-Degron Pairs Induce Selective Protein Degradation in Cells” (ACS Chemical Biology, 2025).
Over roughly 8,300 sequences, “log2 fold change of degron read counts, EGFP-low vs EGFP+ sorted cells (limma voom), compound-induced degradation” has its median near -1.1; the highest 2% begin near 3.2. The sample holds the highest values, similar sequences and a random draw of the others, so the mix is not that of the screen.

T1: CRBN, Q96SW2
T1 chain: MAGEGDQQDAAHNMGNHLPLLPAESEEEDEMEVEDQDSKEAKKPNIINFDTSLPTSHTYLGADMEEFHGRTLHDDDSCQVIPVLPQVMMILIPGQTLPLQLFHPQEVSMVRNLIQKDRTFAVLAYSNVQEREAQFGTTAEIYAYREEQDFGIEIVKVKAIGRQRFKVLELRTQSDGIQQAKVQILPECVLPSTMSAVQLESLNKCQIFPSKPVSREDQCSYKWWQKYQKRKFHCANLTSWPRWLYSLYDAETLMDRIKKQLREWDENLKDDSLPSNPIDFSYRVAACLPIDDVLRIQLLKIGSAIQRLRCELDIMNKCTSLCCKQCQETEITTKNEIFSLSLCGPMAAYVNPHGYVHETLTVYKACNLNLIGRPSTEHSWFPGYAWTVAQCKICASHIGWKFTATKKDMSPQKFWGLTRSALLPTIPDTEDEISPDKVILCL


Molecular target: T1, CRBN, Q96SW2
Test: log2 fold change of degron read counts, EGFP-low vs EGFP+ sorted cells (limma voom), compound-induced degradation; higher = more compound-induced degradation of the degron-EGFP fusion; degrons are variants of IKZF1/3 zinc finger 2; compound dose not given here
Details: Jurkat, 18 h
[1] = compound: compound 19 (5-tert-butyl-thalidomide)
[2] = compound: compound 22 (5-morpholino-thalidomide)
[3] = compound: compound 33 (diphenyl IMiD analogue)
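Note: pooled lentiviral library of zinc finger degron-EGFP fusions in mCherry-positive Jurkat cells, FACS-sorted after compound exposure, with degron abundance counted by next-generation sequencing.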

Sequence	log2 fold change of degron read counts [1]	log2 fold change of degron read counts [2]	log2 fold change of degron read counts [3]	log2 fold change of degron read counts (compound: thalidomide)
FQCPQCGAMFTQKGNLLRHIKL [46F_47Q_49P_50Q_52G_53A_54M_55F_67L_, Q9UKT9]	-1.88	-0.122	0.828	2.53
LCCNQCGFMCTQKGNLLRHIKL [46L_47C_49N_50Q_52G_53F_54M_55C_67L_, Q9UKT9]	-1.73	-2.27	-1.57	-1.43
FVCDVCGAVFTQKGNLLRHIKL [46F_47V_49D_50V_52G_53A_54V_55F_67L_, Q9UKT9]	-2.2	-1.22	0.29	-0.895
FQCNQCGAYFTQKGNLLRHIKL [46F_47Q_49N_50Q_52G_53A_54Y_55F_67L_, Q9UKT9]	-2.89	-2.26	-1.84	-0.227
FTCPQCGAQFTQKGNLLRHIKL [46F_47T_49P_50Q_52G_53A_54Q_55F_67L_, Q9UKT9]	-2.03	0.309	1.83	1.07
LECPICGFGCTQKGNLLRHIKL [46L_47E_49P_50I_52G_53F_54G_55C_67L_, Q9UKT9]	0.698	-0.66	1.1	2.27
FNCNQCGHVFTQKGNLLRHIKL [46F_47N_49N_50Q_52G_53H_54V_55F_67L_, Q9UKT9]	-2.33	-2.54	-2.77	-2.34
FECPICGHPFTQKGNLLRHIKL [46F_47E_49P_50I_52G_53H_54P_55F_67L_, Q9UKT9]	-2.51	-2.54	-0.989	-0.173
FFCPICGHGFTQKGNLLRHIKL [46F_47F_49P_50I_52G_53H_54G_55F_67L_, Q9UKT9]	-1.02	-1.29	-0.968	-1.48
FECEICGAPFTQKGNLLRHIKL [46F_47E_49E_50I_52G_53A_54P_55F_67L_, Q9UKT9]	2.7	-0.51	1.41	2.07
FLCEICGAPFTQKGNLLRHIKL [46F_47L_49E_50I_52G_53A_54P_55F_67L_, Q9UKT9]	2.96	2.82	2.69	3.17
FTCEICGAPFTQKGNLLRHIKL [46F_47T_49E_50I_52G_53A_54P_55F_67L_, Q9UKT9]	2.99	3.21	2.47	3.17
FACEICGAPFTQKGNLLRHIKL [46F_47A_49E_50I_52G_53A_54P_55F_67L_, Q9UKT9]	3.6	2.51	0.463	1.72
FDCEICGAPFTQKGNLLRHIKL [46F_47D_49E_50I_52G_53A_54P_55F_67L_, Q9UKT9]	2.21	0.891	-0.242	0.789
FRCEICGAPFTQKGNLLRHIKL [46F_47R_49E_50I_52G_53A_54P_55F_67L_, Q9UKT9]	3.62	3.98	3.31	3.58
FHCEICGAPFTQKGNLLRHIKL [46F_47H_49E_50I_52G_53A_54P_55F_67L_, Q9UKT9]	4	3.46	2.38	1.9
FHCEICGADFTQKGNLLRHIKL [46F_47H_49E_50I_52G_53A_54D_55F_67L_, Q9UKT9]	-1.38	-3.23	-1.06	-2.34
FHCEICGAFFTQKGNLLRHIKL [46F_47H_49E_50I_52G_53A_54F_55F_67L_, Q9UKT9]	0.885	-0.276	0.198	-1.2
